KLF5 inhibitor: KLF5 expression inhibitors, primary screen, DLD-1 cells, luminescence; inhibition, % at 5 µM; DLD-1 KLF5 promoter-luciferase reporter; 290,000 compounds, 0.23% hits; AID 1700, 2009;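 active = inhibition above a per-plate limit of that plate's mean compound inhibition plus 3 SD, cut at about 60% in these data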;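 note: higher means less KLF5 promoter-driven luciferase light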
aSyn UTR inh: MLPCN primary screen, SNCA 5' untranslated region. alpha-synuclein 5'UTR reporter, inhibitor activity. inhibition, % (tested at 7.5 µM). 300,000 compounds, 0.82% hits; in the data active = inhibition above about 60%;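 note: H4 neuroglioblastoma cells stably carrying SNCA 5'UTR luciferase fusion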
IEC-6 tox: cytotoxicity in IEC-6 intestinal epithelial cells, primary screen, cytotoxicity control for KLF5 inhibitor project, cell-based, luminescence; IEC-6 cytotoxicity, luminescence viability; inhibition, % at 5 µM; 290,000 compounds, 0.78% hits; in the data active = inhibition above about 22%
Ba/F3 V617F tox: reduced viability of JAK2V617F-dependent Ba/F3 cells, primary screen, JAK2V617F inhibitor project, cell-based, Ba/F3 EpoR-JAK2V617F, luminescence. ATP luminescence. inhibition, % at 5.6 µM. 220,000 compounds, 1.1% hits. AID 1446, 2008;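 active = inhibition above the campaign mean plus 3 SD over all tested compounds, cut at about 24% in these data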;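 note: cytokine-independent growth of Ba/F3 cells driven by EpoR plus mutant JAK2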
BaF3 parental: parental Ba/F3 cell viability inhibition, counter-screen for JAK2V617F inhibitor project, murine pro-B, CellTiter-Glo luminescence | CellTiter-Glo ATP luminescence | inhibition, % at 5.6 µM | 220,000 compounds, 1.1% hits | AID 1486, 2009;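 active = inhibition above a per-campaign cutoff, the mean inhibition of all tested compounds plus 3 SD, cut at about 27% in these data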
APP 5UTR inh: inhibitors of APP translation via 5'UTR reporter, primary screen, APP 5'UTR luciferase, SH-SY5Y cells; SH-SY5Y APP 5'UTR-luciferase reporter, luminescence; inhibition, % at 2 µM; 190,000 compounds, 0.82% hits;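 active = inhibition above a set limit, derived from the sample mean plus 3 SD, cut at about 45% in these data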
BaF3 tox 2: parental Ba/F3 cell viability inhibition, counter-screen for JAK2V617F inhibitor project, murine pro-B, CellTiter-Glo luminescence; 580 compounds, 31% hits; inhibition, % at 5.6 µM; cells kept alive by added IL-3; AID 1520, 2009; shares compounds with Ba/F3 V617F tox;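 active = cell growth inhibition above the hit limit set in the earlier mutant JAK2 cell screen, cut at about 27% in these data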
JAK2V617F confrm: viability loss in Ba/F3 EpoR-JAK2V617F cells, confirmation, JAK2V617F inhibitor project, cell-based, luminescence, triplicate; shares compounds with Ba/F3 V617F tox; CellTiter-Glo luminescence; inhibition, % at 5.6 µM; 580 compounds, 66% hits; AID 1521, 2009;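 active = mean inhibition above the hit cutoff derived in the earlier primary screen, cut at about 25% in these data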;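 note: higher means lower luminescence from reduced cell ATP and viability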
Numbers stand for hits; i = inactive; nt = not tested or not shown. The list is not random: actives were taken first. Their share in the collection is about 2.2%.

SMILES	KLF5 inhibitor	aSyn UTR inh	IEC-6 tox	Ba/F3 V617F tox	BaF3 parental	APP 5UTR inh	BaF3 tox 2	JAK2V617F confrm
CCCC(=O)N(C1CC(C)C(C#N)(C#N)C1(C#N)C#N)N(C)C (centres undefined)	i	i	i	45.9	i	nt	i	61.5
COC(=O)CCCn1nc(NC(=O)COc2ccc(F)cc2)cc1C	i	i	i	nt	nt	nt	nt	nt
COCCn1c(=S)[nH]c2cc(C(=O)N3CCN(c4ccc(F)cc4)CC3)ccc2c1=O	i	i	i	51.0	i	i	i	i
CSc1nc(C(=O)N2CCCC(Nc3ccc(C)c(C)c3)C2)cs1 (centres undefined)	i	i	i	nt	nt	nt	nt	nt
CC1CCCC(NC(=O)NC(=O)CCl)C1C (centres undefined)	i	i	i	58	i	i	i	83
O=C(Nc1cc(S(=O)(=O)N2CCCCC2)ccc1Cl)c1ccccc1NS(=O)(=O)c1ccc(F)cc1	i	62.7	i	28.4	i	i	69.7	78.8
CN1CCN(CCCNC(=O)c2ccc(/C=C3\Oc4ccccc4N(Cc4ccccc4F)C3=O)cc2)CC1	i	i	i	nt	nt	nt	nt	nt
Cc1c(Cl)cccc1NC(=S)NC1CCCC1	i	i	i	nt	nt	nt	nt	nt
CN(C)CCCN(C(=O)CCOc1ccccc1)c1nc2c(F)cccc2s1	i	i	i	25.2	i	i	i	29.8
Cc1ccc(OCC(=O)Nc2ccc(S(=O)(=O)N3CCOCC3)cc2)c(Br)c1	i	i	i	nt	nt	nt	nt	nt
CCCCOc1ccc(Nc2cc(Cl)ccc2C(=O)O)cn1	i	i	i	i	i	nt	nt	nt
NC(=S)NN=C(Cc1ccccc1)Cc1ccccc1	i	i	i	44.7	i	i	49.8	60.3
CCOC(=O)N(Cc1ccccc1)Cc1ccc(C(=O)N[C@@H](Cc2ccccc2)C(=O)O)cc1	nt	i	nt	nt	nt	nt	nt	nt
COc1ccccc1C(C[N+](=O)[O-])c1c(N)n(C)c(=O)n(C)c1=O (centres undefined)	i	i	i	37	i	nt	i	96
CCC(C)N1C(=O)S/C(=C/c2ccc3c(c2)n(C)c(=O)n3C)C1=O (centres undefined)	i	i	i	67	i	i	i	i
COc1ccc(-c2ccc(SC)nn2)cc1	i	75	i	24	i	i	32	30
O=C(Nc1cccc(C(=O)N2CCCc3ccccc32)c1)c1ccccc1	i	i	i	nt	nt	nt	nt	nt
CCN(CCCNC(=O)CNC(=O)c1nn(-c2ccc(OC)cc2OC)c(=O)c2ccccc12)c1cccc(C)c1	i	i	i	nt	nt	nt	nt	nt
CC(C)N(Cc1nccn1C)C(=O)c1cc(COc2ccc3ncccc3c2)on1	i	i	i	i	i	i	nt	nt
Cc1cc(CN2C(=O)c3ccccc3C2=O)no1	i	i	i	i	i	i	nt	nt
Cc1cc(=O)[nH]c(SCC(=O)Nc2ccccc2C)n1	i	i	i	i	i	i	nt	nt
Cn1c(=O)n(CCCO)c(=O)c2c1nc1n2CCCN1Cc1ccccc1	i	i	i	nt	nt	nt	nt	nt
CCOc1ccc(S(=O)(=O)N(CC)CC(=O)NCc2cccnc2)cc1	i	i	i	nt	nt	nt	nt	nt
Cc1ccc2c(CC(=O)NCc3ccco3)coc2c1C	i	i	i	35	i	i	i	i
Cc1nc(NCc2ccco2)c2c(C)c(C)sc2n1	i	i	i	27	i	i	34	84
SMILES	KLF5 inhibitor	aSyn UTR inh	IEC-6 tox	Ba/F3 V617F tox	BaF3 parental	APP 5UTR inh	BaF3 tox 2	JAK2V617F confrm
Cc1ccc2c(CC(=O)NC3CCS(=O)(=O)C3)coc2c1C (centres undefined)	i	i	i	nt	nt	nt	nt	nt
CC(C)(C)c1ccc(OCc2ccc(C(=O)N/N=C/c3ccc(O)c(O)c3)cc2)cc1	i	i	i	101	i	i	81	99
Cc1cc(Cl)n2c(nc3cc(F)c(F)cc32)c1C#N	i	i	i	48	i	88	33	93
O=C(CCCn1nnnc1CN1CCOCC1)N1CCC(c2ccc(F)cc2)C1 (centres undefined)	i	i	i	nt	nt	nt	nt	nt
Cc1oc2c(O)c(O)ccc2c(=O)c1-c1cnn(-c2ccccc2)c1	i	i	i	45	i	i	i	99
O=C(Nc1cccc2c1[nH]c1ccccc12)C(F)(F)F	i	i	i	53	i	i	i	52
CCOC(=O)c1ccccc1NC(=O)COC(=O)CCC(=O)c1ccccc1	i	i	i	nt	nt	nt	nt	nt
Cc1ccc(C)c(S(=O)(=O)Nc2ccc3scnc3c2)c1	i	i	i	35	i	i	i	33
CC1CCCCC1NC(=O)NC(=O)CCl (centres undefined)	i	i	i	i	i	i	nt	nt
COc1ccc2nc(NC(=O)CN3CCN(C)CC3)sc2c1	i	i	i	i	i	i	nt	nt
CC[N+](CC)(CC#Cc1ccccc1)CC(=O)c1ccc(Cl)cc1	i	i	i	i	i	i	nt	nt
CCc1ccc(S(=O)(=O)Nc2cc(SCC(=O)O)c(O)c3ccccc23)cc1	i	i	i	i	i	i	nt	nt
CN1CCN(CCCN(Cc2cccs2)C(=S)Nc2ccc(Cl)cc2)CC1	i	i	i	34	i	i	28	46
O=C(CN1CCN(c2ccccc2F)CC1)N1CCc2ccccc21	i	i	i	nt	nt	nt	nt	nt
COC(=O)C1CN(C(=O)COc2ccc(Cl)c(C)c2)c2ccccc2O1 (centres undefined)	i	i	i	nt	nt	nt	nt	nt
O=c1c2ccccc2oc2ccc(-c3ccc4[nH]ccc4c3)cc12	nt	i	nt	nt	nt	nt	nt	nt
O=C(N/N=C/c1ccc(N2CCOCC2)cc1)C1CC1	i	i	i	i	i	i	nt	nt
C/C(=C\C(=O)O)CC(=O)O	i	i	i	53.0	i	i	i	i
CC(C)C1C(C#N)=C(N)Oc2n[nH]c(-c3ccc4ccccc4c3)c21 (centres undefined)	i	i	i	33	i	55	i	68
Cc1noc(NC(=O)c2ccc(Cl)c(Cl)c2)c1Cl	i	i	i	29	i	i	i	47
Nc1c(C(=O)OCC2CCCO2)c2nc3ccccc3nc2n1-c1ccc2c(c1)OCCO2 (centres undefined)	i	i	i	96	i	i	i	i
O=C1N=C(N2CCOCC2)S/C1=C\c1ccc(OS(=O)(=O)c2ccccc2)cc1	i	i	i	44	i	i	i	i
Cc1c(C#N)c(NC(=O)CCl)n(Cc2ccccc2)c1C	i	i	i	31	i	i	48	98
COc1ccccc1NC(=O)C1C2CCCCC21 (centres undefined)	i	i	i	94	i	i	i	i
CCCCNC(=O)N1CCN(c2ccnc3cc(Cl)ccc23)CC1	i	i	i	nt	nt	nt	nt	nt

Screening results deposited in PubChem by several laboratories.
